Bioassay records as filed in PubChem BioAssay.
G9a inh – G9a (human) methyltransferase inhibition; Q96KQ7; G9a H3K9 monomethylation, AlphaScreen, 2 h; Potency, µM (titrated, usually from 102 µM), for the others: at the highest dose activity, negative = inhibition, hits mostly inhibitors; 350,000 compounds, 8.8% hits; further: on the % scale 0 is the no-effect control and ±100 the full control effect; nearly all actives have a fitted effect of over 75% in size
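Readings reflect AlphaScreen signal from monomethyl-H3K9 antibody detection. HMT at 20 nM; substrate b-H3K9 500 nM; cofactor SAM 20 uM; 2 h RT reaction; compounds tested as titrations in qHTS with 15 min preincubation.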
BAZ2B block – inhibitors of human BAZ2B bromodomain; 360,000 compounds, 4.4% hits; Q9UIF8; Potency, µM (titrated, usually from 114 µM), without a hit: top-dose activity change, negative = inhibition, most hits filed as inhibitors; AlphaScreen BAZ2B-H3K14Ac peptide displacement; further: on the % scale 0 is the no-effect control and ±100 the full control effect; nearly all actives have a fitted effect of over 60% in size
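Complex of BAZ2B and biotin-H3K14Ac (50 nM apiece) forms over 30 min at RT, then faces library compounds up to 110 uM for another 30 min; AlphaScreen beads added, 20 min dark incubation, luminescence read.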
JMJD2A Tudor – inhibitors of human JMJD2A Tudor domain; 390,000 compounds, 4.4% hits; Potency, µM (series often up to 114 µM), inactives show at the highest dose activity change, negative = inhibition, hits mostly inhibitors; O75164; AlphaScreen JMJD2A-Tudor / H3K4me3 peptide binding; AID 504339; further: on the % scale 0 is the no-effect control and ±100 the full control effect; nearly all actives have a fitted effect of over 50% in size
GLS inh – inhibitors of human glutaminase (GLS); GLS enzymatic activity, qHTS titration; Potency, µM (top dose mostly 45.5 µM), without a hit: at the top dose activity change, negative = inhibition, actives largely listed as inhibitors; O94925; 410,000 compounds, 0.21% hits; AID 624170; further: on the % scale 0 is the no-effect control and ±100 the full control effect
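hKGA; 45 mM KH2PO4 pH 8.2 + 0.02% Tween-20; cpd via pin tool; 1 mM Gln soln; GluOx/HRP/Amplex Red; RT 30 min; fluor. t0 & final.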
HP1b chromo inh – HP1-beta chromodomain-methylated histone interaction inhibition; Potency, µM (series often up to 114 µM), without a hit: top-dose activity change, negative = inhibition, hits mostly inhibitors; AlphaScreen HP1-beta / biotin-H3K9me3 peptide binding; AID 540317; 390,000 compounds, 0.56% hits; P83916; further: nearly all actives have a fitted effect of over 70% in size
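AlphaScreen: HP1-beta (50 nM) preformed 30 min with biotin-H3(1-18)K9me3 peptide (50 nM) in PBS pH 7.4, 0.01% Tween-20. Compound added for 30 min at RT, then streptavidin donor/nickel chelate acceptor beads (10 ug/mL) for 30 min.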
* hit, by the source's call; u = inconclusive; x = not tested or not shown; [ ] = remark or other dose. Only some compounds are listed: those with a hit (about 10% of all), similar ones and a draw of the others. The call rests on the fitted dose curve; in most records, active means well fitted curve in the direction sought with a large enough effect; inconclusive means small, poorly fitted or top-dose-only effect, or another doubt; inactive means no such curve, though single readings can be large; an effect the other way counts as inactive or inconclusive. Potency means the concentration at half of the fitted maximal effect.

SMILES	G9a inh	BAZ2B block	JMJD2A Tudor	GLS inh	HP1b chromo inh
COc1ccc(N/N=C(/C#N)S(=O)(=O)C(C)(C)C)cc1	50µM*	-37%	-7%[57.1 µM]	0%	28%
c1ccc(OCCCN2CCCC2)cc1	3.2µM*	79µM*	2.8µM*	5%	-45%
CN1C(C(=O)Nc2ccccn2)=C(O)c2sccc2S1(=O)=O	u	50µM*	50µM*	30%	10%
O=C(O)/C=C/C(=O)Nc1c(F)cccc1F	50µM*	0%	-6%	-3%	60%
CC(C)CN(C(=O)c1ccc(N2CCCC2=O)cc1)C1CCS(=O)(=O)C1 (stereo not given)	-32%	-5%	-10%	1%	1%
O=C1C(=O)N(Cc2cccnc2)C(c2cccc(F)c2)/C1=C(/O)c1ccc2c(c1)OCO2 (stereo not given)	u	3%	-8%	13%	42%
NC1=NC(S)C2N=CN=C2N1 (stereo not given)	25µM*	x	x	-16%	x
COc1ccc(C(=O)N/N=C(\C)c2cccc(NC(=O)c3ccc(F)cc3)c2)c(OC)c1	-6%[0.501 µM]	-7%	-7%	0%	9%
CSc1ccccc1C(=O)Nc1c(C)cccc1C	28µM*	-12%	-4%	-11%	28%
COc1ccc(Cl)cc1C(=O)OCC(=O)c1c(N)n(C)c(=O)n(C)c1=O	x	x	x	0%	x
COc1cccc(-c2sc3ccc(OC)cc3c2-c2ccc(OCCN(C)C)cc2)c1	x	x	28µM*	-1%	u
CCC1(c2ccccc2)NC(=O)N(CC(=O)Nc2ccc(N3CCCC3)cc2C)C1=O (stereo not given)	1.8µM*	45µM*	45µM*	34%	u
C=CCNC(=S)Nc1ccc(C)cc1[N+](=O)[O-]	-51%	-21%	-13%	7%	33%
O=C1Nc2ccc(S(=O)(=O)N(CCO)CCO)c3cccc1c23	5%	-14%	u	-1%	-10%
CC(C)(C)c1csc(NNC(=O)c2ccc(Cl)cc2)n1	40µM*	-16%	-25%	20%	10%
Cc1nnc(Nc2ccc(C(=O)O)cc2)[nH]c1=O	3%	-4%	0%	0%	15%
O=C(CCCN1C(=O)CCC1=O)Nc1ccccc1F	56µM*	u	-18%	-1%	5%
CCc1nn(-c2ccccc2)c2c1-c1cc(OC)c(OC)cc1C1(N2)C(=O)Nc2ccccc21 (stereo not given)	79µM*	u	u	-3%	-21%
COCc1c(C(=O)OCc2nc(N)nc(Nc3ccccc3C)n2)oc2ccccc12	-6%[59 µM]	u	-30%	0%	2%
CCc1nnc(NS(=O)(=O)c2ccc(N=Cc3c(C)[nH]n(-c4ccc(Cl)cc4)c3=O)cc2)s1	-8%[59 µM]	u	-21%	-2%	-1%
CCOc1ccc(NC(=O)N(CCN2CCOCC2)Cc2ccc3c(c2)CCCN3CC)cc1	13%[0.501 µM]	45µM*	56µM*	44%	u
O=C(Nc1cccc(C(=O)Nc2cccc(C(F)(F)F)c2)c1)c1ccc(=O)[nH]c1	-10%	3%	-1%	-1%	25%
COc1ccc(/C=C2\Sc3ccc(C(=O)NCCN4CCCCCC4)cc3N(C)C2=O)cc1	22µM*	u	u	6%	-9%[57 µM]
CCOc1cccc(-c2nnc3sc(-c4ccc(C)cc4)nn23)c1	14%	24%	x	x	x
CCCCOC(=O)Nc1ccc(C(N)=O)cc1	7%[59 µM]	-18%	2%	11%	27%
SMILES	G9a inh	BAZ2B block	JMJD2A Tudor	GLS inh	HP1b chromo inh
CCc1cc2c(=O)n3c(nc2s1)-c1[nH]c2ccc(OC)cc2c1CC3	u	8%	22µM*	-3%	21%
Cn1c(SCC(=O)c2ccc(O)c(O)c2)nnc1-c1ccccc1	6%	u	-14%	-23%	16%
COC(=O)c1ccc2c(=O)n(CCCCCC(=O)N3CCN(c4ccc(OC)cc4)CC3)c(=O)[nH]c2c1	-45%[59 µM]	-17%	-29%	u	25%
CC(C)CNC(=S)N1CCC(c2nc(-c3ccc(F)cc3)no2)CC1	9%	-12%	2%	-14%	41%
CC1=NN(c2ccc(C(=O)O)cc2)C(=O)/C1=C\c1ccc(OC(=O)c2cccs2)cc1	32µM*	u	-6%[11.4 µM]	u	-8%
CNC(=O)c1cc2cc(Br)ccc2s1	10%	-1%	-7%	-11%	-1%
O=C(OCc1cc(=O)n2c(n1)sc1ccccc12)c1ccc(O)cc1	11%[59 µM]	u	-12%	-13%	8%
CC(=O)NC(CC(C)C)C(=O)NC(Cc1ccccc1)C(=O)CCl (stereo not given)	x	x	-2%	-1%	58%
CCCc1cc(=O)[nH]c(SCC(=O)N2N=C(c3ccc(Cl)cc3)CC2c2ccco2)n1 (stereo not given)	u	-34%	-14%	-6%	12%
Cn1cccc1C(=O)Nc1nc(-c2ccccn2)cs1	x	18µM*	56µM*	1%	u
CC(/C=N/Nc1nc(C)cc(=O)[nH]1)=C\c1ccccc1	u	-4%	-17%	1%	72%
COc1ccc(N2CSC3=C(C#N)C(c4cccc(OC)c4OC)CC(=O)N3C2)cc1 (stereo not given)	2µM*	u	20µM*	-1%	u
CSc1ccccc1C(=O)Nc1ncn[nH]1	1.6µM*	u	79µM*	1%	44%
CCOc1ccc(NC(c2ccccn2)c2oc(CO)cc(=O)c2O)cc1 (stereo not given)	1.4µM*	20µM*	22µM*	3%	u
S=c1[nH]c(-c2ccc(Cl)cc2)cs1	35µM*	45µM*	u	-6%	-23%
Cc1ccc(N2CCN(C(=O)c3cccs3)CC2)cc1C	-8%[0.501 µM]	50µM*	-31%	4%	5%
COc1ccc(NC(=O)C(=O)c2cn(CC(=O)N3CCCC3)c3ccccc23)c(OC)c1	x	-4%	-19%	3%	18%
O=S(=O)(c1c(F)cccc1F)N1CCN(C(=S)NCc2ccc3c(c2)OCO3)CC1	32µM*	-29%	-11%	-15%	-6%
Cc1nc2cc(N)ccc2n1-c1ccccc1	u	-31%	35µM*	-2%	u
O=C(O)c1ccc(Cn2cc(/C=C\[N+](=O)[O-])c3ccccc32)o1	40µM*	u	-24%	7%	6%
Nc1c(C(=O)Nc2ccccc2Cl)nnn1Cc1cccc(Cl)c1	-7%[59 µM]	-13%	-11%	-1%	21%
Cc1cc(C)c(OCCCCNCc2ccccc2)c(Cl)c1	35%[0.501 µM]	56µM*	1.4µM*	-2%	-53%
c1coc(C2=Nc3cccc4cccc(c34)N2)c1	40µM*	u	-29%	0%	u
Cc1ccc(C)c(C(C)NC(=O)c2ccc(Br)o2)c1 (stereo not given)	50µM*	10%	-8%	-8%	59%
